Assay outcomes: PubChem BioAssay, National Center for Advancing Translational Sciences (NCATS)
KB-V1 cytotox: KB-V1 MDR subline cytotoxicity; hit rate 3.4% among 400,000; KB-V1 MDR cells viability, CellTiter-Glo, 72 h; Potency, µM (top dose mostly 46.1 µM), usual class: cytotoxic; note: nearly all actives have a fitted effect of over 60% in size
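KB-V1 MDR subline cells in DMEM (phenol-red free, 10% FBS) exposed to compounds in qHTS concentration series for 72 h at 37 degrees C. Viability read by CellTiter-Glo luminescence; concentration-effect curves fitted after normalization and correction.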
KB-3-1 tox: kills parental KB-3-1 adenocarcinoma cells | AID 1347075 | hit rate 1.4% among 400,000 | Potency, µM (doses to about 46.1 µM), actives largely listed as cytotoxic | KB-3-1 viability, CellTiter-Glo ATP luminescence, 72 h; note: nearly all actives have a fitted effect of over 60% in size
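Parental KB-3-1 viability, qHTS format: 72 h compound exposure, 37 °C; CellTiter-Glo; media-only wells and DMSO plates as controls; concentration-effect fits on corrected data.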
HT1080-NT tox: kills 2HG-producing HT-1080-NT fibrosarcoma cells | HT-1080-NT fibrosarcoma viability, CellTiter-Glo ATP luminescence, 48 h | Potency, µM (top dose mostly 46.1 µM), for inactives: top-dose activity, negative = less viability, hits mostly cytotoxic | hit rate 1.6% among 360,000 | AID 686970;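 note: NT is the 2HG producing partner of a matched IDH1 knockdown line; 0% = DMSO-treated cells and -100% = media-only wells without cells; nearly all actives have a fitted effect of over 55% in size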
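750 cells/well, RPMI + 5% FBS; 2 h settle, compound pin-transfer, 48 h at 37 degrees C. CellTiter-Glo 10 min RT, luminescence. Normalized to DMSO and media-only wells.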
HT1080 IDH1KD tx: kills HT-1080 cells with IDH1 knockdown. Potency, µM (series often up to 46.1 µM), for the others: top-dose activity, negative = toxicity, hits mostly cytotoxic. HT-1080 IDH1 knockdown viability, ATP luminescence, 48 h. AID 686971. hit rate 2% among 360,000;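 note: 0% = DMSO wells and -100% = cell-free medium wells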
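Knockdown cells (IDH1KD HT-1080) received compounds 2 h after plating at 750 cells/well and were kept 48 h at 37 °C in 5% FBS RPMI. A CellTiter-Glo luminescence read gave % activity for curve fitting.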
The depositor's hits bear a star; i = inactive; ? = inconclusive; nt = not tested or not shown. Sampled rows, rich in hits. Any-hit rate of the full collection: about 5.7%. Calls come from the whole dose curve; as a rule, active = well fitted curve in the direction sought with a large enough effect; inconclusive = small, poorly fitted or top-dose-only effect, or another doubt; inactive = no such curve, though single readings can be large; an effect the other way counts as inactive or inconclusive. Unless noted, % is set by controls: 0 for no effect and ±100 for the full control effect; potency is the fitted concentration of half-maximal effect.

SMILES | KB-V1 cytotox | KB-3-1 tox | HT1080-NT tox | HT1080 IDH1KD tx
COc1cccc(S(=O)(=O)Nc2cccc(C(=O)N3CCCC3)c2)c1 | i | i | -10% | 1%
O=C(c1ccco1)N1CCN(C(c2ccc(Cl)cc2)c2nnnn2Cc2ccccc2)CC1 (stereo not drawn) | 16µM* | ? | -22% | -17%
COc1cc(CNCc2ccccn2)ccc1OCC(=O)NC1CCCCC1 | 21µM* | i | 8% | -9%
CC1Cc2ccccc2N1C(=O)c1ccnc(C(C)(C)C)c1 (stereo not drawn) | i | i | 5% | 11%
Cc1nn(Cc2ccc(F)cc2)c(C)c1NC(=O)c1cnn2c1NC(c1cccs1)CC2C(F)(F)F (stereo not drawn) | 21µM* | i | -9% | ?
COc1ccccc1CNn1c(-c2cccc(C)c2)nc2ccccc2c1=O | 23µM* | i | -1% | -5%
COC(=O)c1nnn(CC(=O)Nc2cc(F)ccc2F)c1C(=O)OC | i | ? | nt | nt
Cn1cnc([N+](=O)[O-])c1Oc1ccccc1 | i | i | -12% | -15%
O=C(NCCCc1ccccc1)C1CC(=O)N(c2ccc3c(c2)OCCO3)C1 (stereo not drawn) | 23µM* | i | 6% | 5%
O=C1c2ccccc2-c2nnc(-c3ccccc3)cc21 | ? | ? | -1% | -8%
Cc1ccc2c(c1)-c1c(cnc3cc(-c4ccc(F)cc4)nn13)CO2 | i | i | nt | nt
CC(C)NC(=O)c1ccc2c3n(nc2c1)-c1ccccc1CO3 | 5.8µM* | ? | ? | ?
COc1cccc(-c2cc(C(F)(F)F)nc(-n3nc(C)c(Br)c3C)n2)c1 | i | i | nt | nt
Cc1ccccc1Cn1c(=O)n(CCCCC(=O)NCCc2ccccc2)c(=O)c2ccccc21 | i | i | nt | nt
O=[S+]1([O-])N=C(Oc2cccnc2)c2ccccc21 | i | i | nt | nt
Cc1ccc(CCNS(=O)(=O)c2ccc3c(c2)CCN3C(=O)CCC(=O)O)cc1 | i | i | nt | nt
Cc1nc(NC(=O)/C=C/c2ccco2)sc1C | ? | 4.1µM* | -12% | ?
CCc1ccccc1NC(=O)CN(C)C(=O)CSc1nc2cc(Cl)ccc2s1 | 15µM* | i | 15% | 5%
O=C(NCC1CCN(Cc2ccc(F)cc2)CC1)c1cc2ccc3cccnc3c2[nH]1 | i | i | nt | nt
NC(=O)c1ccccc1NC(=O)/C=C/c1c(Cl)cccc1Cl | 4.1µM* | i | -28% | ?
O=C(OC[C@H]1O[C@@H](OC(=O)c2cc(O)c(O)c(OC(=O)c3cc(O)c(O)c(O)c3)c2)[C@H](OC(=O)c2cc(O)c(O)c(OC(=O)c3cc(O)c(O)c(O)c3)c2)[C@@H](OC(=O)c2cc(O)c(O)c(OC(=O)c3cc(O)c(O)c(O)c3)c2)[C@@H]1OC(=O)c1cc(O)c(O)c(OC(=O)c2cc(O)c(O)c(O)c2)c1)c1cc(O)c(O)c(OC(=O)c2cc(O)c(O)c(O)c2)c1 | nt | nt | 11µM* | ?
COc1ccc(OC)c2c(C)ccnc12 | i | i | nt | nt
CCCC[n+]1ccn(C2=C([O-])c3ccccc3C(=O)/C2=N\S(=O)(=O)c2ccc(Br)cc2)c1 | i | i | ? | ?
Nc1nc2c(-c3ccc(Br)cc3)nnn2c2ccccc12 | i | i | -2% | -4%
COc1ccc(C(CNC(=O)c2cccc(S(=O)(=O)N3CCCc4ccccc43)c2)N(C)C)cc1 (stereo not drawn) | 2.3µM* | ? | -4% | ?
SMILES | KB-V1 cytotox | KB-3-1 tox | HT1080-NT tox | HT1080 IDH1KD tx
Cc1cc(-c2cc(NC=O)c3ncc(-c4cccc(C(=O)NCCN(C)C)c4)n3c2)cc(C)c1O | i | i | 26µM* | 26µM*
COc1ccc(S(=O)(=O)N(CC(=O)Nc2ccc(C)cc2)c2ccc(C)cc2)cc1OC | ? | i | nt | nt
Oc1ccccc1C1=Nc2ccccc2N=C(c2cccs2)C1 | 23µM* | i | -22% | ?
COCCCNC(=O)c1cc2cc(Br)ccc2oc1=O | i | i | ? | 25%
COc1cc2c(cc1OC)C(C)N(C(=O)c1cc3ccccc3o1)CC2 (stereo not drawn) | i | i | ? | 5.6µM*
COc1ccc(NC(=O)CCN(c2ccc(OC)cc2)S(=O)(=O)c2ccc(C)c(C)c2)cc1 | 8.2µM* | i | -6% | -3%
